Reference: ChEMBL document CHEMBL3988442, “University of Dundee, Small-Polar-MMV Screening Library” (2021)
The whole screen tested about 69,000 compounds, of which about 1,000 (1.4%) showed an effect of 50% or more. For the sample, strong results were picked, then their nearest neighbours and some compounds at random.

Test system: Leishmania donovani
Assay: Leishmania intramacrophage assay
Assay type: functional, organism-based
Parameters: scale not given: in the data most compounds retested in dose-response had high values

O=C(NCCCc1ccncc1)C1CCCN(Cc2ccco2)C1 (stereo not given)
Percent Effect (30 µM, 30.03 µM): 28.63%

Cc1cnccc1NCCNC(=O)C1CCCN(Cc2ccco2)C1 (stereo not given)
Percent Effect (30.3 µM, […]): 54.03%

O=C(NCCc1cccnc1)C1CCCN(Cc2ccco2)C1 (stereo not given)
Percent Effect (30.3 µM, […]): -19.49%

CCN(C)c1ncnc2c1CCN(C(=O)c1cnccn1)CC2.O=C(O)C(F)(F)F
Percent Effect (30.3 µM, […]): 16.93%

Cc1ncoc1C(=O)N1C[C@H]2CCC[C@@]2(COCC2CCOCC2)C1
Percent Effect (30 µM, 30.03 µM): 24.66%

CN1C(=O)CCCC12CCCN(C(=O)c1cccc(C(F)(F)F)c1)C2 (stereo not given)
Percent Effect (30.3 µM, […]): 25.18%

CN(C)CCNCC1CCOC(C)(C)C1 (stereo not given)
Percent Effect (30.3 µM, […]): -2.235%

CC(CCc1ccccc1)NC(=O)CNCCCN(C)C.O=C(O)C(=O)O (stereo not given)
Percent Effect (30.3 µM, […]): -24.91%

CN(C)CCCNCC1CCOC(C)(C)C1 (stereo not given)
Percent Effect (30.3 µM, […]): 10.54%

CN(C)CCCNCCC(Cc1ccccc1)C1CCOC(C)(C)C1.O=C(O)C(=O)O (stereo not given)
Percent Effect (30.3 µM, […]): 91.79%

CN(C)CCNCCC(c1ccccc1)C1CCOC(C)(C)C1.O=C(O)C(=O)O (stereo not given)
Percent Effect (30.3 µM, […]): 94.59%

CN(C)CCCNC(=O)C(c1cccc(F)c1)N(C)C (stereo not given)
Percent Effect (30.3 µM, […]): 17.93%

CN(C)CCNCCC(Cc1ccccc1)C1CCOC(C)(C)C1.O=C(O)C(=O)O (stereo not given)
Percent Effect (30.3 µM, […]): 11.95%

CCN(CC)CCNCC1CCOC(C)(C)C1 (stereo not given)
Percent Effect (30.3 µM, […]): 12.8%

CN(C)CCCNCCC(c1ccccc1)C1CCOC(C)(C)C1.O=C(O)C(=O)O (stereo not given)
Percent Effect (30.3 µM, […]): 97.24%

C[C@@H]1CN(C(=O)C2CCS(=O)(=O)CC2)C[C@@]1(O)C1CC1
Percent Effect (30.3 µM, […]): -11.49%

Cc1nc(C)n(CC2CCCCN2CCCO)n1 (stereo not given)
Percent Effect (30.3 µM, […]): -18.17%

CC(=O)Nc1cc2c(cc1C)OCO2
Percent Effect (30.3 µM, […]): 3.338%

Cc1ccc(F)cc1NS(=O)(=O)c1cc2c(c(C(=O)O)c1)OCCO2
Percent Effect (30 µM): 10.19%

CN1CCO[C@@H]2CN(C(=O)NCc3ccccc3)CC[C@@H]2C1.O=C(O)C(F)(F)F
Percent Effect (30.3 µM, […]): 14.01%

O=C(N1CCCC1)N1C[C@H]2CCC[C@@]2(COCc2ccccn2)C1.O=C(O)C(F)(F)F
Percent Effect (30.3 µM, […]): 12.71%

Cc1ccc(CN2CC[C@@H]3OCCN(Cc4ccncc4)[C@H]3CC2)s1.O=C(O)C(F)(F)F.O=C(O)C(F)(F)F.O=C(O)C(F)(F)F
Percent Effect (30.3 µM, […]): -14.43%

CS(=O)(=O)NCCCNC(=O)NCc1ccccc1
Percent Effect (30 µM): 13.69%

CN(C)CC(=O)N1CC2(CCN(C(=O)Nc3ccccc3)C2)C1.O=C(O)C(F)(F)F
Percent Effect (30.3 µM, […]): 27.48%

Cc1nnc([C@]23COC[C@H]2CN(Cc2cnn(C)c2)C3)o1.O=C(O)C(F)(F)F
Percent Effect (30.3 µM, […]): 10.4%

CCOc1ccccc1CNCC1CCN(CC(C)O)CC1 (stereo not given)
Percent Effect (30 µM): 14.79%

CC(O)CN1CCC(CNCc2ccccc2Cl)CC1 (stereo not given)
Percent Effect (30 µM): 7.148%

Cc1noc(C)c1CNCC1CCN(CC(O)c2ccccc2)CC1 (stereo not given)
Percent Effect (30 µM, 30.03 µM): 48.93%

CC(O)CN1CCC(CNCc2ccccc2Br)CC1 (stereo not given)
Percent Effect (30 µM, 30.03 µM): 58.06%

Cc1ccc(CNCC2CCN(CC(O)c3ccccc3)CC2)o1 (stereo not given)
Percent Effect (30 µM): 53.67%

COc1cccc(CNCC2CCN(CC(C)O)CC2)c1OC (stereo not given)
Percent Effect (30 µM): -4.893%

COc1ccc(CNCC2CCN(CC(C)O)CC2)c2ccccc12 (stereo not given)
Percent Effect (30 µM, 30.03 µM): 95.94%

Cc1ncccc1CNCC1CCN(CC(O)c2ccccc2)CC1 (stereo not given)
Percent Effect (30 µM, 30.03 µM): 43.15%

CC(O)CN1CCC(CNCc2ccccc2F)CC1 (stereo not given)
Percent Effect (30 µM): 14.91%

CCOc1ccc(NC(=O)N2CCNC(=O)C2)c(C(F)(F)F)c1
Percent Effect (30.3 µM, […]): -5.154%

c1ccc(OCCCN2CCOC(CNc3cccnn3)C2)cc1 (stereo not given)
Percent Effect (30 µM): 30.1%

CCc1nnc(CN(C)C(=O)C(CC)n2c(CC)nc3ccccc32)o1 (stereo not given)
Percent Effect (30.3 µM, […]): 37.19%

CC(=O)N1CC(=O)N(c2cnn(C)c2)CC12CCN(Cc1ccco1)C2 (stereo not given)
Percent Effect (30.3 µM, […]): 8.312%

CC(c1nc(C(C)(C)C)no1)N1CCN(C(=O)CN2CCOCC2)CC1 (stereo not given)
Percent Effect (30.3 µM, […]): 24.72%

CSC(C)(C)CNC(=O)NC1CCC1
Percent Effect (30.3 µM, […]): -4.731%

COc1ccccc1NC(=O)NCc1nnc(SC)n1C
Percent Effect (30.3 µM, […]): 56.86%

CCc1ccccc1NC(=O)NCc1nnc(SC)n1C
Percent Effect (30.3 µM, […]): 23.33%

CSc1nnc(CNC(=O)Nc2ccccc2F)n1C
Percent Effect (30.3 µM, […]): 17.43%

O=C(c1cnc2ccc(Cl)cc2c1NCc1ccco1)N1CCCCC1
Percent Effect (30.3 µM, […]): -0.01015%

Cc1nc(C)n(CC2CCCCN2CCOc2ccc(C#N)cc2)n1 (stereo not given)
Percent Effect (30 µM): 19.26%

COC(=O)NC1(C(=O)Nc2ccc(-c3ncc[nH]3)cc2)CCCC1
Percent Effect (30.3 µM, […]): 26.54%

CCc1noc(C2CCCCN2C(=O)c2cc(C)oc2C)n1 (stereo not given)
Percent Effect (30.3 µM, […]): -92.24%

CCS(=O)(=O)N1CCC2(CC1)COC(COc1cccnc1)C2.O=C(O)C(F)(F)F (stereo not given)
Percent Effect (30.3 µM, […]): 15.1%

Cc1ccc(C(=O)N2CCC3(CC2)COC(COc2cccnc2)C3)o1.O=C(O)C(F)(F)F (stereo not given)
Percent Effect (30.3 µM, […]): 59.81%

Cc1ccc(C(=O)N2CCC3(CC2)COC(COc2ccccn2)C3)o1.O=C(O)C(F)(F)F (stereo not given)
Percent Effect (30 µM, 30.03 µM): -68.01%

Cc1ccc(N2CCCC(NCC(=O)NC3CCOCC3)C2)nn1 (stereo not given)
Percent Effect (30 µM, 30.03 µM): 24.15%

CCc1nc(C2CCCN(c3nccc(N4CCCC4)n3)C2)no1 (stereo not given)
Percent Effect (30.3 µM, […]): 4.333%

CC(C)CCN1CC[C@H](c2nnc(Cc3c[nH]c4ccccc34)o2)C1
Percent Effect (30.3 µM, […]): 31.19%

CCOc1ccc(CN2CCC(c3nc(C)cc(C)n3)C2)cc1CO (stereo not given)
Percent Effect (30.3 µM, […]): 20.63%

COc1cc(C)c(-c2ccc(F)c3c2OC(CN)C3)cc1C (stereo not given)
Percent Effect (30.3 µM, […]): 82.34%

COc1cc(OC)cc(-c2cccc3c2OC(CN)C3)c1 (stereo not given)
Percent Effect (30.3 µM, […]): 81.48%

COc1c(F)cc(-c2cccc3c2OC(CN)C3)cc1F (stereo not given)
Percent Effect (30.3 µM, […]): 78.5%

COc1cc(-c2cccc3c2OC(CN)C3)ccc1O (stereo not given)
Percent Effect (30.3 µM, […]): 33.17%

COc1cc(-c2cccc3c2OC(CN)C3)cc(OC)c1OC (stereo not given)
Percent Effect (30.3 µM, […]): 39.45%

Cc1nc(-c2cc(Cl)cc3c2OC(CN)C3)c[nH]1 (stereo not given)
Percent Effect (30.3 µM, […]): 27.22%

COc1cc(-c2ccc(F)c3c2OC(CN)C3)cc(OC)c1OC (stereo not given)
Percent Effect (30.3 µM, […]): 19.84%

COc1cccnc1-c1ccc(F)c2c1OC(CN)C2 (stereo not given)
Percent Effect (30.3 µM, […]): -22.62%

Cc1nc(-c2cc(F)c3c(c2)CC(CN)O3)c[nH]1 (stereo not given)
Percent Effect (30.3 µM, […]): 25.07%

NCC1Cc2cccc(-c3ccc(O)c(F)c3)c2O1 (stereo not given)
Percent Effect (30.3 µM, […]): 31.37%

NCC1Cc2cccc(-c3nccc(N4CCC(O)CC4)n3)c2O1 (stereo not given)
Percent Effect (30.3 µM, […]): 19.12%

COc1ccc(-c2cccc3c2OC(CN)C3)cc1F (stereo not given)
Percent Effect (30.3 µM, […]): 82.3%

Cn1cnnc1C1CCCN(C(=O)c2cc(Cl)c(Cl)n2C)C1 (stereo not given)
Percent Effect (30 µM): 16.78%

Cc1ccc(N2CCCC(NCc3ccc4c(c3)OCCO4)C2)nn1 (stereo not given)
Percent Effect (30.3 µM, […]): -12.27%

CCCNC(=O)CCC(=O)N1CCC(c2n[nH]c(C3CC3)n2)CC1
Percent Effect (30.3 µM, […]): -11.33%

O=C1CCN(C(=O)NCc2ccccc2Oc2ccccc2)CCN1
Percent Effect (30.3 µM, […]): -11.56%

COc1ccc(CN2CCn3cc(CNC(=O)CC4CC4)nc3C2)cc1.O=C(O)C(F)(F)F
Percent Effect (30.3 µM, […]): -3.07%

CN1Cc2ccccc2CC1C(=O)N1CCN(CCS(C)(=O)=O)CC1 (stereo not given)
Percent Effect (30.3 µM, […]): -7.608%

COc1ccc(-c2nnsc2C(=O)N2CCC(C(N)=O)CC2)cc1
Percent Effect (30.3 µM, […]): -2.161%

O=c1[nH]cc(N2CCOCC2)c(=O)[nH]1
Percent Effect (30.3 µM, […]): -12.54%

O=C(O)C(F)(F)F.O=C(O)C(F)(F)F.O=c1ccc2c(n1Cc1ccncc1)CCN(Cc1ccoc1)CC2
Percent Effect (30.3 µM, […]): 7.941%

O=C(O)C(F)(F)F.O=C(O)C(F)(F)F.O=c1ccc2c(n1CCN1CCCC1)CCN(Cc1ccoc1)CC2
Percent Effect (30 µM, 30.03 µM): 45%

O=C(O)C(F)(F)F.O=C(O)C(F)(F)F.O=c1ccc2c(n1Cc1cccnc1)CCN(Cc1ccoc1)CC2
Percent Effect (30.3 µM, […]): 52.28%

CCN(CC)C(CNC(=O)c1ccnc(N(C)C)c1)c1ccsc1 (stereo not given)
Percent Effect (30.3 µM, […]): 1.995%

Cc1ccc(NC2CCN(C(=O)CCc3c(C)noc3C)CC2)nn1
Percent Effect (30 µM): 23.52%

O=C(O)c1ccccc1-c1c(-c2ccccc2)ncn1C[C@H]1CCCN1
Percent Effect (30.3 µM, […]): 31.03%

O=C(O)c1ccccc1-c1c(-c2ccccc2)ncn1CC1CCCO1 (stereo not given)
Percent Effect (30.3 µM, […]): -1.472%

Oc1ccc(-c2c(-c3ccccc3)ncn2C[C@H]2CCCN2)cc1
Percent Effect (30.3 µM, […]): 51.83%

CCc1ccc(C(COC)NC(=O)c2ccc(C(N)=O)cc2)o1 (stereo not given)
Percent Effect (30.3 µM, […]): 64.18%

CCc1ccc(C(COC)NC(=O)c2ccc(NC(C)=O)cc2)o1 (stereo not given)
Percent Effect (30.3 µM, […]): -4.032%

CCc1ccc(C(COC)NC(=O)c2ccc(O)nc2)o1 (stereo not given)
Percent Effect (30.3 µM, […]): -7.414%

NC(=O)CS(=O)(=O)Cc1csc(-c2ccccc2)n1
Percent Effect (30.3 µM, […]): 15.77%

Cc1nnsc1C(=O)NCCNS(=O)(=O)c1cccs1
Percent Effect (30.3 µM, […]): -23.26%

Cc1nc(C)n(C2CCCN(C(=O)c3sccc3C)C2)n1 (stereo not given)
Percent Effect (30 µM): 16.01%

CC(C)c1noc(CCNC(=O)NCC2Cc3ccccc3O2)n1 (stereo not given)
Percent Effect (30.3 µM, […]): -9.19%

CC(=O)NCCNC(=O)NCC1Cc2ccccc2O1 (stereo not given)
Percent Effect (30.3 µM, […]): 52.86%

Cc1cc(C)c(CNC(=O)NCC2Cc3ccccc3O2)c(=O)[nH]1 (stereo not given)
Percent Effect (30.3 µM, […]): 1.622%

NS(=O)(=O)CCNC(=O)c1cc(Br)c2c(c1)OCCO2
Percent Effect (30.3 µM, […]): -2.46%

CC(C)CC(=O)N1C[C@@H]2CCN(c3ncccn3)C[C@@H]2C1.O=C(O)C(F)(F)F
Percent Effect (30 µM, 30.03 µM): 12.14%

CC(C)(C)c1n[nH]cc1CNC1CCC(C(F)(F)F)CC1.Cl (stereo not given)
Percent Effect (30.3 µM, […]): -4.401%

COCCNC(=O)[C@@H]1CN(c2ncccn2)C[C@H]2OCC[C@H]21
Percent Effect (30.3 µM, […]): 9.036%

COCCNC(=O)[C@@H]1CN(c2cc(OC)ncn2)C[C@H]2OCC[C@H]21
Percent Effect (30.3 µM, […]): 7.324%

COCCNC(=O)[C@H]1CN(c2ncccn2)C[C@H]2OCC[C@@H]12
Percent Effect (30.3 µM, […]): 52.44%

CCC1CCC(N(Cc2cc(=O)n(C)c(=O)n2C)C2CC2)CC1 (stereo not given)
Percent Effect (30.3 µM, […]): 27.04%

CC1(C)CN(CC(F)(F)F)CCN1CC(N)=O
Percent Effect (30.3 µM, […]): 13.64%

Cc1ccc(OCCn2cnc3oc(C)c(C(=O)O)c3c2=O)cc1
Percent Effect (30.3 µM, […]): -9.017%
